Assay outcomes from PubChem.
The list is not random: actives were taken first. Their share in the collection is about 9.9%.
Tau FP inhib: qHTS for Inhibitors of Tau Fibril Formation, Fluorescence Polarization | K18 P301L tau heparin fibrillization, Alexa594 FP, 6 h | Potency, µM (titrated, usually from 57.7 µM), for the others: top-dose activity, negative = inhibition, most hits filed as inhibitors | 280,000 compounds, 0.39% hits | AID 1468, 2008; active = well fitted curve in the direction sought with a large enough effect; inconclusive = small, poorly fitted or top-dose-only effect, or another doubt; inactive = no such curve, though single readings can be large; an effect the other way counts as inactive or inconclusive; also: nearly all actives have a fitted effect of over 55% in size
Target sequence (P10636 561-689 P618L limits assumed): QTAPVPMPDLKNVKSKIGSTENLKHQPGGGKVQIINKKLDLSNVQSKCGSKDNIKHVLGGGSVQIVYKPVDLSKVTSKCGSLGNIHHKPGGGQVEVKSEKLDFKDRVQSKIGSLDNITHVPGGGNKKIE
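K18 P301L tau (15 uM unlabeled/0.24 uM Alexa 594-labeled, final) + compound + heparin 20 uM final; 100 mM NaOAc pH 7; 6 hr 37 C; ThT 30 uM final added, 1 hr RT; FP ex 555/em 632 nm.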
ALDH1A1 inh: qHTS Assay for Inhibitors of Aldehyde Dehydrogenase 1 (ALDH1A1); AID 1030, 2008; Purified ALDH1A1, NADH fluorescence, propionaldehyde substrate; Potency, µM (doses to about 75.3 µM), without a hit: at the highest dose activity, negative = inhibition, hits mostly inhibitors; 220,000 compounds, 7.3% hits;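 also: plate controls were no enzyme wells and a reference inhibitor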
Tau fibril ThT: qHTS for Inhibitors of Tau Fibril Formation, Thioflavin T Binding. Microtubule-associated protein tau (Homo sapiens), P10636. recombinant tau K18 P301L, heparin-induced fibrillization, ThT fluorescence. Potency, µM (titrated, usually from 57.4 µM), without a hit: at the highest dose activity, negative = inhibition, most hits filed as inhibitors. 270,000 compounds, 2.1% hits; active = well fitted curve in the direction sought with a large enough effect; inconclusive = small, poorly fitted or top-dose-only effect, or another doubt; inactive = no such curve, though single readings can be large; an effect the other way counts as inactive or inconclusive; also: nearly all actives have a fitted effect of over 55% in size
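K18 P301L tau (15 uM + 0.24 uM Alexa 594-tagged), heparin 20 uM, NaOAc pH 7, 6 h 37 C; ThT 30 uM, 1 h RT, ex 450/em 510 nm.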
JMJD2E inh: qHTS Assay for Inhibitors of Human Jumonji Domain Containing 2E (JMJD2E); Lysine-specific demethylase 4E (Homo sapiens), B2RXH2; JMJD2E catalytic domain, FDH-coupled NADH fluorescence (FDH is formaldehyde dehydrogenase); Potency, µM (top dose mostly 57.1 µM), for inactives: at the highest dose activity change, negative = inhibition, hits mostly inhibitors; 230,000 compounds, 1.6% hits; AID 2147, 2009;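 also: 0% = wells with enzyme and -100% = buffer wells without enzyme; nearly all actives have a fitted effect of over 50% in size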
Target sequence (B2RXH2 1-337 limits assumed): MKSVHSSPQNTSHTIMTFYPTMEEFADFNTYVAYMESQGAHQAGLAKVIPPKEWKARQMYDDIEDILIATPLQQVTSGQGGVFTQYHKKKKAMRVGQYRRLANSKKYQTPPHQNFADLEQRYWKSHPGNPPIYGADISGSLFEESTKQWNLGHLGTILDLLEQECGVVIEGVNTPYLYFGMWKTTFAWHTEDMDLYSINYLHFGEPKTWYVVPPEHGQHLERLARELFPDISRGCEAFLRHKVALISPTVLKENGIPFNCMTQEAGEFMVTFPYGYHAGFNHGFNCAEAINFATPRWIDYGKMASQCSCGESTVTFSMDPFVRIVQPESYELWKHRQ
Tau fluor cs: Counterscreen qHTS for Inhibitors of Tau Fibril Formation, Fluorescence Polarization; Potency, µM (doses to about 57.7 µM), for the others: at the top dose activity change, negative = decrease; 280,000 compounds, 0.93% hits; tau K18 P301L (four-repeat tau fragment) Alexa594 fluorescence, heparin fibrillization; active = well fitted curve in the direction sought with a large enough effect; inconclusive = small, poorly fitted or top-dose-only effect, or another doubt; inactive = no such curve, though single readings can be large; an effect the other way counts as inactive or inconclusive; also: nearly all actives have a fitted effect of over 55% in size
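Human K18 P301L tau (15 uM unlabeled plus 0.24 uM Alexa 594-labeled, final) in 100 mM sodium acetate pH 7 was mixed with compound and 20 uM heparin and incubated 6 hr at 37 C.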
HPGD block: qHTS Assay for Inhibitors of HPGD (15-Hydroxyprostaglandin Dehydrogenase); purified HPGD, NADH fluorescence kinetic, PGE2 substrate; Potency, µM, inactives show at the highest dose activity change, negative = inhibition, actives largely listed as inhibitors; 150,000 compounds, 4.3% hits; AID 894, 2007
Target sequence (P15428 whole entry, looked up): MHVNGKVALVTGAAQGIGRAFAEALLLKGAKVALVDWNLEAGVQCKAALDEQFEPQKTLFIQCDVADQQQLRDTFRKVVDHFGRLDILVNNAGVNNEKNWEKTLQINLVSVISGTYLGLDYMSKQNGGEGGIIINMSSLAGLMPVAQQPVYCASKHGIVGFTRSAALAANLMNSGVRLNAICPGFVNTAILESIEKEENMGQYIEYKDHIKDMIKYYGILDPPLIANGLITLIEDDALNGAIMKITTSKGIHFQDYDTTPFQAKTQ
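NADH formation kinetics: reaction with 30 uM PGE2 and 1 mM NAD+ (final), 20 nM enzyme, Tris-HCl pH 8 with Tween 20, after 15 min compound preincubation at room temperature. Fluorescence change, last versus first of five reads.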
Numbers without * were called inactive; [ ] = dose if it differs, or a comment. Unless noted, calls follow the shape of the dose curve; as a rule, active = well fitted inhibition curve with a large enough effect (not every such curve was filed as active); inconclusive = small, poorly fitted or top-dose-only effect, or another doubt; inactive = no such curve, though single readings can be large or run the other way. Unless noted, % is scaled to controls: 0 for no effect and ±100 for the full control effect; potency is read from the fitted curve at half-maximal effect.

Results for CC(C)(C)C(=O)Nc1sc2c(c1C#N)CCCCC2 ?
Tau FP inhib: 0.9%; ALDH1A1 inh: -1.6%; Tau fibril ThT: 0.4%; JMJD2E inh: 0.8%; Tau fluor cs: -0.1%; HPGD block: -16.0%

How did COc1ccc(C(=O)NC(=S)N2CCCc3ccccc32)cc1OC do in these assays?
Tau FP inhib: 1.2%; ALDH1A1 inh: inconclusive; Tau fibril ThT: inconclusive; JMJD2E inh: inconclusive; Tau fluor cs: -23.1%

What do the screens show for `CC(=O)N1CCN(c2csc3ccc(F)cc3c2=O)CC1`?
Tau FP inhib: 0.5%; Tau fibril ThT: -14.4%; Tau fluor cs: -4.2%

Results for NCCCc1c(-c2ccccc2)nc(N)[nH]c1=O ?
ALDH1A1 inh: 8.8%[13.5 µM]; HPGD block: -11.2%

How did COc1ccc(NC(=S)NCc2ccc(S(N)(=O)=O)cc2)c(OC)c1 do in these assays?
Tau FP inhib: 2.9%; ALDH1A1 inh: inconclusive; Tau fibril ThT: -5.2%; JMJD2E inh: 3.4%; Tau fluor cs: -7.7%; HPGD block: 14.1µM*

What do the screens show for `Cc1cccc(/C=C2/SC(=O)N(Cc3ccccc3Cl)C2=O)n1`?
Tau FP inhib: 0.5%; ALDH1A1 inh: 3.16µM*; Tau fibril ThT: -1.8%; JMJD2E inh: 7.0%; Tau fluor cs: -6.5%; HPGD block: -13.2%

How did Cc1ccc(C2=C(Cl)C(=O)C(c3ccc(C)cc3)=C(Cl)C2=O)cc1 do in these assays?
ALDH1A1 inh: -3.4%[13.5 µM]; HPGD block: 2.24µM*

What do the screens show for `O=C(COC(=O)CCSc1ccccc1)NCc1ccccc1Cl`?
Tau FP inhib: 6.7%; ALDH1A1 inh: 7.0%; Tau fibril ThT: 9.3%; JMJD2E inh: 1.8%; Tau fluor cs: 5.9%; HPGD block: 17.8µM*

How did Cc1cc(C)cc(Oc2c(C(F)(F)F)oc3cc(OCC(=O)NC4CCCCC4)ccc3c2=O)c1 do in these assays?
Tau FP inhib: 8.0%; Tau fibril ThT: -2.3%; Tau fluor cs: -1.0%

How did CCOC(=O)CCCc1sc(N)nc1-c1[nH]c(=O)[nH]c1C do in these assays?
Tau FP inhib: -8.3%; ALDH1A1 inh: 12.6µM*; Tau fibril ThT: -8.7%; JMJD2E inh: inconclusive; Tau fluor cs: 4.3%; HPGD block: 31.6µM*

What do the screens show for `CCSc1ncc(Cl)c(C(=O)N(Cc2ccc(N(C)C)cc2)Cc2ccco2)n1`?
Tau FP inhib: 5.6%; Tau fibril ThT: inconclusive; Tau fluor cs: inconclusive

Results for Cc1ccccc1C(=O)NC=C1C(=O)OC(C)(C)OC1=O ?
Tau FP inhib: 6.8%; ALDH1A1 inh: -7.8%; Tau fibril ThT: 5.1%; JMJD2E inh: -20.3%; Tau fluor cs: 8.3%

What do the screens show for `COc1cc(OC)cc(C(=O)Oc2ccc(/C=N/Nc3nc4ccccc4s3)cc2OC)c1`?
Tau FP inhib: 1.0%; ALDH1A1 inh: 2.2%; Tau fibril ThT: inconclusive; JMJD2E inh: 35.5µM*; Tau fluor cs: 10µM*[quencher]; HPGD block: inconclusive

Results for COc1ccc(-c2[nH]c(-c3ccc4c(c3)OCO4)nc2-c2ccccc2)cc1 ?
Tau FP inhib: 9.3%; ALDH1A1 inh: inconclusive; Tau fibril ThT: inconclusive; JMJD2E inh: inconclusive; Tau fluor cs: 14.1µM*[quencher]; HPGD block: inconclusive

How did COc1ccc(C(=S)N2CCNCC2)cc1 do in these assays?
Tau FP inhib: -2.1%; ALDH1A1 inh: -1.4%; Tau fibril ThT: -10.0%; JMJD2E inh: 8.4%; Tau fluor cs: -3.7%; HPGD block: -5.5%

How did COc1cccc(/C=N/NC(=O)c2cc3cc([N+](=O)[O-])ccc3s2)c1O do in these assays?
Tau FP inhib: 11.0%; ALDH1A1 inh: 18.6%; Tau fibril ThT: 2.24µM*; JMJD2E inh: inconclusive; Tau fluor cs: inconclusive; HPGD block: 28.2µM*

How did CCOc1ccccc1C1C(C#N)=C(N)SC(N)=C1C#N do in these assays?
Tau FP inhib: -4.6%; ALDH1A1 inh: 5.2%; Tau fibril ThT: inconclusive; JMJD2E inh: -3.1%; Tau fluor cs: -17.0%; HPGD block: -16.6%

How did COc1cc(/C=N/NC(=S)NC2CC3CC2C2C=CCC32)ccc1O (stereo not given) do in these assays?
Tau FP inhib: 12.7%; ALDH1A1 inh: inconclusive; Tau fibril ThT: inconclusive; JMJD2E inh: 8.1%; Tau fluor cs: 11.2µM*[quencher]

How did COc1ccc(N(CC(=O)NCc2ccc(C)cc2)S(=O)(=O)c2c(C)nn(C)c2C)cc1 do in these assays?
Tau FP inhib: 4.8%; ALDH1A1 inh: 25.1µM*; Tau fibril ThT: -11.3%; JMJD2E inh: -2.6%; Tau fluor cs: -15.9%; HPGD block: -9.5%

Results for O=C(OCC(=O)N1CCN(C(=O)c2ccco2)CC1)c1cc(S(=O)(=O)Nc2ccc(Cl)cc2)ccc1O ?
Tau FP inhib: 12.3%; ALDH1A1 inh: 14.1µM*; Tau fibril ThT: 1.4%; JMJD2E inh: inconclusive; Tau fluor cs: -8.2%

Results for COc1ccc(N=C2S/C(=C\c3cc(C)n(C)c3C)C(=O)N2C)cc1 ?
Tau FP inhib: 12.9%; ALDH1A1 inh: inconclusive; Tau fibril ThT: inconclusive; JMJD2E inh: -12.4%; Tau fluor cs: inconclusive; HPGD block: -6.2%

Results for CSc1ncc(Cl)c(C(=O)N(Cc2ccc(C(C)C)cc2)C2CCS(=O)(=O)C2)n1 (stereo not given) ?
Tau FP inhib: -0.2%; Tau fibril ThT: -14.0%; Tau fluor cs: -14.6%

What do the screens show for `Nn1c(SC/C=C/c2ccccc2)nnc1-c1cccnc1`?
Tau FP inhib: -2.8%; ALDH1A1 inh: 12.6µM*; Tau fibril ThT: -14.2%; JMJD2E inh: -8.1%; Tau fluor cs: -4.2%; HPGD block: -11.0%

What do the screens show for `C=CC(=O)OCCCC`?
ALDH1A1 inh: 5.0%; HPGD block: inconclusive

What do the screens show for `CCN(CC)c1ccc(CN(C(=O)c2ccco2)C2CCS(=O)(=O)C2)cc1` (stereo not given)?
Tau FP inhib: -5.8%; ALDH1A1 inh: 22.4µM*; Tau fibril ThT: -5.5%; JMJD2E inh: -4.9%; Tau fluor cs: -2.4%; HPGD block: -4.6%
